# Compound activity as filed in PubChem BioAssay.
# PostGolgi ctrl: inhibits growth of the yeast control strain | efflux-deficient yeast background strain, growth absorbance A615, 16 h | inhibition, % at 10 µM | 98,000 compounds, 5% hits
# sEH inhibitor: inhibitors of human soluble epoxide hydrolase. 91,000 compounds, 0.34% hits. P34913. recombinant human sEH enzymatic activity assay. inhibition, % at 2 µM; in the data active = inhibition above about 80%
# Target sequence (P34913 whole entry, looked up): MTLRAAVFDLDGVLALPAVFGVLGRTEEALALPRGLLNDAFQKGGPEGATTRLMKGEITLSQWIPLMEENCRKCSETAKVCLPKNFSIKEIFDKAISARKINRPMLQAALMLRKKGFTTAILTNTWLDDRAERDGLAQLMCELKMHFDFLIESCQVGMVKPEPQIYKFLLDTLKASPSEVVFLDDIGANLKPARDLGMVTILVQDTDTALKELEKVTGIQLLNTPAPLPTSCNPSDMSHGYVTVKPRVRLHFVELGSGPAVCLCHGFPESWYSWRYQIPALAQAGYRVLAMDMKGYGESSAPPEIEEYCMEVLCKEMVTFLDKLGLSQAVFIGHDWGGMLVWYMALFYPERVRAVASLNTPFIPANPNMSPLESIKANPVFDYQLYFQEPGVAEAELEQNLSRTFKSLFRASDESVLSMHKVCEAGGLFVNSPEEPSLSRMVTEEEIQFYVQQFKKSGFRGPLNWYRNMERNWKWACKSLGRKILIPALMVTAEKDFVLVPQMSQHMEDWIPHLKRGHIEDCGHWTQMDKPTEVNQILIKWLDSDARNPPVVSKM
# sEH act: soluble epoxide hydrolase (human) activation; P34913; purified human sEH enzymatic activity, activator screen; activation, % at 2 µM; 91,000 compounds, 0.04% hits; AID 717; in the data active = activation above about 37%
# PostGolgi yeast: growth inhibition of a yeast mutant, post-Golgi transport screen; post-Golgi transport phenotypic cell assay; 98,000 compounds, 0.9% hits; AID 739; inhibition, % at 10 µM;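 note: yeast cells grown in 1536-well plates; yeast grown about 18 h at 30C before absorbance read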
# Cav3 T inh: inhibitors of human Cav3.2 T-type calcium channel; Cav3.2-expressing cells, Fluo-4 calcium fluorescence FDSS; stronger effect = lower value; B-score at 10 µM; O95180; AID 449739; 100,000 compounds, 4% hits;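 active = single-dose well whose peak fluorescence ratio is a statistical outlier from its plate by either plate-standardised score or position-corrected B-score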
# Numbers stand for hits; n = inactive; x = no result shown; ! = repeats disagree. Sampled rows, rich in hits. Any-hit rate of the full collection: about 7.8%. Cut-off read from the data, not from the text of the source, unless noted: active = inhibition above about 30%; inactive = the rest.
SMILES,PostGolgi ctrl,sEH inhibitor,sEH act,PostGolgi yeast,Cav3 T inh
CC1CCCCN1C(=O)CSc1ccc(-c2ccc(F)cc2)nn1 (centres undefined),45,n,n,n,n
CCCOCCOC(=O)c1[nH]c2c(c1C)C(=O)CC(c1cc(OC)ccc1OC)C2 (centres undefined),n,x,x,n,-5.29
NC(=O)CSc1ncc(-c2ccccc2)[nH]1,n,n,n,n,n
Brc1ccccc1-c1nnc(COc2ncnc3c2cnn3-c2ccccc2)o1,74,n,n,n,n
CCOC(=O)NCc1ccc(Cl)c(Cl)c1,35.9,n,n,n,n
O=C(NCc1ccccn1)C1CCC(=O)N1C1CCCCC1 (centres undefined),n,n,n,n,n
CCC(CC)C(=O)Nc1cccc(/C(C)=N\NC(=O)c2ccc(C)s2)c1,n,n,n,n,-5.8
CC1CN(C(=O)N2c3ccccc3Sc3ccccc32)C(C)CC1=O (centres undefined),37,n,n,n,-4.6
O=C1CC(N2CCCc3ccccc32)C(=O)N1c1ccccc1Cl (centres undefined),x,n,n,x,n
COc1cc(C(=O)Nc2nnc(-c3sccc3C)s2)cc(OC)c1OC,36,n,n,n,n
COc1ccc(C2=NCC(CSc3nnc(-c4ccc5c(c4)OCO5)o3)S2)cc1 (centres undefined),37.1,n,n,n,n
CCCCOc1ccc(CN2CCC(O)CC2)cc1,n,n,n,n,n
Cc1ccc(C(=O)OCC(=O)Nc2sc3c(c2C#N)CCCCC3)cc1NC(=O)c1ccco1,n,n,n,n,-3.8
O=[N+]([O-])c1ccc2nc(SCc3ccccc3Cl)sc2c1,n,n,n,n,-4.1
Cc1ccc(Cn2ccc(NC(=O)c3cc(-c4ccc5c(c4)OCO5)on3)n2)cc1,35,n,n,n,n
COc1ccc(CCNC(=O)c2cc3ccccn3n2)c(OC)c1OC,n,x,x,n,n
COc1ccccc1N1CCN(CC(O)COc2cccc3ccccc23)CC1 (centres undefined),x,x,x,x,-4.5
CCNC(=S)N/N=C/c1cccs1,n,n,n,n,n
CC1CCCCN1C(=O)/C(=C\c1ccccc1)c1ccccc1 (centres undefined),n,n,n,n,n
COc1ccccc1N1CCN(C(=O)C2c3ccccc3Oc3ccccc32)CC1,41.6,x,x,n,-5.81
COc1ccccc1NC(=O)NCCN1C(=O)C2C3C=CC(C3)C2C1=O (centres undefined),42,x,x,n,n
Cc1cc(C(=O)CSc2nnc(Nc3ccccc3F)s2)c(C)n1CC1CCCO1 (centres undefined),n,n,n,n,-6.9
CC(C)(C)OC(=O)NCCCC1=CC2=CC(=O)C(C)(OC(=O)C3CCCC3)C(=O)C2=CO1 (centres undefined),x,x,x,x,n
COc1ccc2nc(SCC(=O)Nc3ccc(S(=O)(=O)Nc4nccc(C)n4)cc3)[nH]c2c1,n,n,n,n,n
CCN(CC)CCN(Cc1cc2cc(C)ccc2[nH]c1=O)C(=O)Nc1ccccc1OC,n,n,n,n,n
SMILES,PostGolgi ctrl,sEH inhibitor,sEH act,PostGolgi yeast,Cav3 T inh
Cc1ccc(S(=O)(=O)n2ccc(=O)[nH]2)cc1,x,x,x,x,n
CCOc1ccc(S(=O)(=O)NCCOC)cc1C,45,n,n,n,n
CCOC(=O)/C(C#N)=C\C=C1C=CN(C)C=C1,n,n,n,n,-4.8
Cc1ccc(S(=O)(=O)NC(=O)c2ccc(-c3ccc(-c4ccccc4)cc3)o2)c(C)c1,x,x,x,x,-4.3
Cc1ccccc1CSCCNS(C)(=O)=O,n,n,n,n,n
Cc1cccc(NC(=S)NNC(=O)c2csc(C(C)C)c2)c1,x,n,n,x,-5.5
Clc1ccc(COn2nnc3ccccc32)c(Cl)c1,n,n,n,n,n
Cc1ccc(-c2ccc(=O)[nH]n2)cc1,n,n,n,n,x
CCc1nnc(NC(=O)CSc2nnc(CNc3ccc(Cl)cc3)o2)s1,n,n,n,n,-4
Cc1cc(C)c(S(=O)(=O)N(C2=NCCS2)S(=O)(=O)c2c(C)cc(C)cc2C)c(C)c1,x,n,n,x,n
Oc1ccc(Oc2ccc3c(C(F)(F)F)cc(C(F)(F)F)nc3n2)cc1,n,n,n,n,-6.9
Cc1c(NC(=O)c2cc(-c3cccs3)on2)c(=O)n(-c2ccccc2)n1C,n,x,x,n,n
CC1CN=C(N(C(=O)Nc2ccccc2)c2ccc(F)cc2)S1 (centres undefined),n,n,n,n,n
COc1ccccc1CN(C(=O)Cc1cccs1)C(C(=O)NC1CCCC1)c1ccncc1 (centres undefined),n,n,n,n,n
Cc1cccc2cc(CN(CC3CCCO3)C(=O)NC3CCCCC3)c(=O)[nH]c12 (centres undefined),n,n,n,n,n
Cc1cc(C(C)(C)C)oc1C(=O)N(CC(=O)NC1CCCC1)Cc1ccc(F)cc1,n,n,n,n,n
CC(C)Sc1nc2c(c(=O)[nH]c(=O)n2C)n1CCc1ccccc1,31,x,x,n,n
O=C(NCCOc1ccccc1)c1cncc(Br)c1,n,n,n,n,n
N#C/C(C(=O)N1CCOCC1)=C1/SC=C(c2ccccc2)N1c1ccccc1,x,n,n,x,x
COc1ccc(/C=C2\CCc3ccccc3C2=O)cc1Cn1nc(C)cc1C,n,n,n,n,-4.27
CC(Sc1nnc(CNc2cccc3ccccc23)n1-c1ccccc1)C(=O)N/N=C/c1ccco1 (centres undefined),n,n,n,n,n
COc1ccc(Cl)cc1NC(=O)CSc1nnc(Cn2c(=O)sc3ccccc32)n1C,n,x,x,n,n
COc1ccc(S(=O)(=O)NCCc2c(C)nn(C)c2Oc2ccccc2)cc1,n,x,x,n,n
O=C1O[C@@H]([C@H](O)CO)C(O)=C1O,x,x,x,x,n
CSc1nc(SCC(=O)NCc2ccco2)c2c3c(sc2n1)CN(C)CC3,n,x,x,n,n
SMILES,PostGolgi ctrl,sEH inhibitor,sEH act,PostGolgi yeast,Cav3 T inh
CCc1ccc(NC(=O)c2cccnc2)cc1,n,n,n,n,x
Cc1ccc(C(=O)Nc2nc(=O)n(C(=O)CC(C)C)s2)cc1,n,x,x,n,n
CC1(C(=O)NCCN2CCOCC2)C=CC2(CCCCC2)N1C(=O)c1ccccc1 (centres undefined),x,x,x,x,n
CN(CC(=O)Nc1ccccc1N1CCOCC1)S(=O)(=O)c1ccc(F)cc1,31.1,x,x,n,n
Cc1cccc2cc(CN(Cc3ccco3)C(=O)NC3CCCCC3)c(=O)[nH]c12,41.4,n,n,n,n
Cc1cc2c(n1-c1ccc(Cl)cc1)CC(C)(C)CC2=O,36,n,n,n,n
COC(=O)c1c(-c2ccco2)csc1NC(=O)C1CC=CCC1C(=O)O (centres undefined),n,n,n,n,n
CC(=O)N1CCc2cc(S(=O)(=O)NCCC(=O)N3CCN(c4ccccn4)CC3)ccc21,35,n,n,n,n
Cc1ccc(C(=O)Nc2nc(=O)n(C(=O)c3ccccc3Cl)s2)cc1,n,n,n,n,-6.06
